The list is not random: actives were taken first. Their share in the collection is about 1%.
A1 inh: caspase 3/7 activation in MEF A1-2A-BIM cells, primary screen, A1 inhibitor project, cell-based, luminescence, HTS. Caspase-Glo 3/7 luminescence, 3 h; percent of clofoctol response, vehicle zero. caspase activation, % (test concentration not listed). 330,000 compounds, 0.066% hits;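 active = over half of replicate activation scores above 10%, or exactly half above 10 with the replicate mean above 10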
NPR2 activator: human GC-B receptor activators, primary screen, HEK293 GC-B cells, cGMP TR-FRET, EC30 CNP. 0% at EC30 CNP, 100% saturating CNP. 370,000 compounds, 0.11% hits. activation, % at 10 µM. Atrial natriuretic peptide receptor 2 (Homo sapiens), P20594;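 active = activation at 10 µM reaching about 35% in either raw or pattern-adjusted values, limit read from the data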
Target sequence (P20594 whole entry, looked up): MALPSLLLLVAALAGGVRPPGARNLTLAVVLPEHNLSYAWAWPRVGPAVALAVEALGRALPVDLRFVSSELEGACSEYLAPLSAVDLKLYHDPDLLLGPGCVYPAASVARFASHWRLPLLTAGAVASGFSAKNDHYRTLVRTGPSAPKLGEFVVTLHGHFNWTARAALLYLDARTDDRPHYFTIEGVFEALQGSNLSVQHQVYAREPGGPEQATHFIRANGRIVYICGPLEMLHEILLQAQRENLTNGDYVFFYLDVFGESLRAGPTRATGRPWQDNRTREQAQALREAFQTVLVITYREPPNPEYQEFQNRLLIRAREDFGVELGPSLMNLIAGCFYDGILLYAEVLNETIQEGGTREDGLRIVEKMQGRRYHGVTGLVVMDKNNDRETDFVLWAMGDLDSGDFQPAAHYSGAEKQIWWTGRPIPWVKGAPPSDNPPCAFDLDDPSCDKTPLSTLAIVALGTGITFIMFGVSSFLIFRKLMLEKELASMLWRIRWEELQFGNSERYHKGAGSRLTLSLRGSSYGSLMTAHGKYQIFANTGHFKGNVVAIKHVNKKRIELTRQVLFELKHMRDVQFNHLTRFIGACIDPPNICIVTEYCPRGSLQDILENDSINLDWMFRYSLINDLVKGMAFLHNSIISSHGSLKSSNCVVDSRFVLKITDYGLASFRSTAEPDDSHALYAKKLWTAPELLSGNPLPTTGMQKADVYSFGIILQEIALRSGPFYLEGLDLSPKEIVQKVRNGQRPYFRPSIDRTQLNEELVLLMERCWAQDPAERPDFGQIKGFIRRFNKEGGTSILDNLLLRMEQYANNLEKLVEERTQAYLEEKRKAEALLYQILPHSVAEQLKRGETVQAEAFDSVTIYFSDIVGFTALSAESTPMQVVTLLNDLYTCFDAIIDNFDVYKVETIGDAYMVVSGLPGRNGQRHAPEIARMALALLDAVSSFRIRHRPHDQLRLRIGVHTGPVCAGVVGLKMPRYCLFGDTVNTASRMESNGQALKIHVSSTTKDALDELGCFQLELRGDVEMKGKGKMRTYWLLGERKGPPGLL
TAG inh: inhibitors of triacylglycerol accumulation, primary screen, cell-based, uHTS, fluorescence, H9c2 | H9c2 cells, Nile Red lipid (TAG) fluorescence; cells loaded with 200 µM oleic acid | inhibition, % at 12.5 µM | 230,000 compounds, 0.66% hits;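 active = pattern-corrected inhibition of lipid staining of at least 50% with the nuclear-stain viability signal not falling by more than 50%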;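 also: 0% = DMSO wells and 100% = triacsin C control wells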
HSV replic up: enhancers of HSV replication in host cells, fold increase, host cell viability | HSV replication augmentation in cells | maximum fold increase | 220,000 compounds, 0.005% hits | AID 1956, 2009; in the data active = maximum fold increase above about 1.5; tested in PC3 cells
Efflux pump mplx: inhibitors of Candida efflux pumps in yeast, primary screen, S. cerevisiae, Nile Red, multiplex | S. cerevisiae Candida pump triplex | inhibition, % at 10 µM | 330,000 compounds, 0.44% hits | AID 485275, 2010;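 active = plate passing quality check with inhibition over a set limit, or well fluorescence over plate mean plus 4 SD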;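 also: Nile Red retained in pooled yeast measured as flow cytometry median fluorescence; 0% = buffer negative control and 100% = Enniatin B positive control; higher means more Nile Red kept so more efflux inhibition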
NPR1 activator: GC-A stimulated cGMP production enhancers – HEK293 GC-A cells, cGMP TR-FRET, EC30 ANP, primary screen. Atrial natriuretic peptide receptor 1 (Homo sapiens), P16066. 370,000 compounds, 0.14% hits. activation, % at 10 µM. 0% at EC30 ANP, 100% saturating ANP; in the data active = activation above about 40%
Yeast cmpd fluor: compound fluorescence in yeast efflux pump counter-screen; S. cerevisiae AD/pABC3, flow cytometry; fluorescence ratio to DMSO, % at 10 µM; 1,700 compounds, 4% hits; shares compounds with Efflux pump mplx;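 active = fluorescence ratio to DMSO above its plate's cutoff, the plate mean ratio plus 5 SD, cut at about 210% in these data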;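 also: unstained yeast with no Nile Red so the signal is compound autofluorescence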
Mdr1 pump inh: inhibitors of Candida albicans Mdr1 efflux, confirmation, flow cytometry, singleplex, Cherry Pick1 set. shares compounds with Efflux pump mplx. S. cerevisiae AD/CaMDR1, Nile Red efflux. inhibition, % at 10 µM. 1,700 compounds, 1% hits; in the data active = inhibition above about 26%;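 also: 0% = DMSO vehicle and 100% = reference inhibitor; higher means more Nile Red retained so more efflux inhibition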
CaCdr2 efflux inh: inhibitors of Candida albicans Cdr2 efflux pump, confirmation, S. cerevisiae AD/CaCDR2, flow cytometry, cherry pick 1, singleplex. shares compounds with Efflux pump mplx. Nile Red retention. Nile Red retention ratio vs DMSO, % at 10 µM. 1,700 compounds, 4% hits; in the data active = Nile Red retention ratio vs DMSO above about 190%;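 also: higher ratio means more blocking of Cdr2 efflux of the dye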
CaCdr1 efflux inh: inhibitors of Candida albicans Cdr1 efflux pump, confirmation, S. cerevisiae AD/CaCDR1, flow cytometry, cherry pick 1, singleplex | 1,700 compounds, 1% hits | inhibition, % at 10 µM | AID 588522, 2011 | Nile Red efflux | shares compounds with Efflux pump mplx;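 active = inhibition above the screen-wide mean plus twice its standard deviation, cut at about 32% in these data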
* = called active by the depositor; i = inactive; . = not tested or not shown.

SMILES	A1 inh	NPR2 activator	TAG inh	HSV replic up	Efflux pump mplx	NPR1 activator	Yeast cmpd fluor	Mdr1 pump inh	CaCdr2 efflux inh	CaCdr1 efflux inh
Cc1ccccc1SCC(=O)Nc1cc(S(=O)(=O)N2CCOCC2)ccc1N1CCOCC1	-1.0	-2.7	6.8	i	0.8*	0.3	107.9	-0.1	110.3	0.0
COc1ccccc1-c1nc(C(N)=O)c2[nH]c(=O)n(-c3cccc(C)c3)c2n1	-0.3	7.9	-4.8	i	0.4*	8.7	104.0	0.6	111.5	0.5
Cc1ccc(C)c(S(=O)(=O)Nc2ccc(O)c(Sc3ncn[nH]3)c2)c1	1.1	1.0	-5.8	i	0.2	-1.2	105.0	-0.4	97.2	-0.1
COc1ccc(OC)c(S(=O)(=O)Nc2ccc(O)c(Sc3ncn[nH]3)c2)c1	0.3	-1.6	.	i	-0.4	-3.5	96.1	-0.2	93.2	-0.1
NC(=O)c1nc(-c2ccco2)nc2c1[nH]c(=O)n2-c1ccc(Cl)c(Cl)c1	-0.3	-2.9	24.2	i	1.2*	-1.4	107.2	0.2	105.1	0.2
O=S1(=O)c2c(cccc2N2CC[C@@H](O)C2)OCCCN1C1CC1	.	0.6	.	.	.	0.7	.	.	.	.
Oc1ccc(Cl)cc1C=Nc1ccc2c3c(cccc13)CC2	0.2	1.2	.	i	4.4*	6.3	86.5	0.0	97.5	-0.4
N#C/C(=C\c1ccco1)c1nc2ccccc2s1	-9.6	-3.9	.	i	0.1	0.5	108.3	-0.1	109.9	0.3
O=C(/C=C/c1cccs1)N1CCC2(CC1)Oc1ccc(F)cc1C(=O)C21CC(c2ccccc2)=NO1 (centres undefined)	0.3	3.3	.	i	0.6*	-0.6	107.9	0.2	95.4	0.1
Cc1cccc(-c2cccc3c4c([nH]c23)[C@@H]2C[C@H](N(C)C(=O)c3ccccc3C)[C@H]([C@H](C)O)C(=O)N2CC4)c1	.	-11.1	.	.	.	-12.0	.	.	.	.
CCOC(=O)C1NN=C(C(=O)c2ccccc2)C1c1ccc(OC)cc1 (centres undefined)	-0.5	0.8	.	i	1.4*	-0.3	100.3	-0.3	111.6	0.0
Nc1ccc(N=Nc2ccccc2)c2ccccc12	-0.5	4.6	.	i	-0.3	1.2	.	.	.	.
COC(=O)c1cccc(Cn2ccc3ccc(-c4ccc5ccn(C(=O)C6CC6)c5c4)cc32)c1	.	-1.4	.	.	.	-0.2	.	.	.	.
O=S(=O)(c1ccc(Br)s1)N1CCC(c2nc3ccccc3o2)CC1	.	-8.8	.	.	.	-6.3	.	.	.	.
C/C(=N\Nc1nc(N)cc(Cl)n1)c1ccc(F)cc1	0.2	3.1	0.9	i	0.5*	-2.1	100.2	-0.1	101.5	0.1
Cc1ccc(CNC(=O)CCc2c(C)nn(-c3ccc(N4CCOCC4)nn3)c2C)cc1	0.3	5.1	.	.	2.0*	-0.7	100.0	-0.1	112.4	0.1
CC1CCc2c(sc3nc(CN4CCOCC4)nc(N4CCc5ccccc5C4)c23)C1 (centres undefined)	-0.1	-0.1	.	i	20.3*	0.4	90.7	0.0	116.0	-0.1
O=C(Cn1[nH]c(=O)c2ccccc2c1=O)OCC(=O)N1CCCc2ccccc21	0.5	-5.5	5.2	i	-0.1	2.3	.	.	.	.
COc1ccc(CN2CC(=O)N(c3ccc(Cl)cc3)C2=S)cc1OC	-0.2	3.9	.	.	0.4	1.8	.	.	.	.
O=[N+]([O-])c1ccc(COc2ccc(-c3[nH]ncc3-c3ccc(Cl)cc3)c(O)c2)cc1	0.2	0.1	.	i	17.7*	-0.3	108.6	0.1	111.6	0.0
CC(C)n1cc(/C=N/NC(=O)COc2cccc3cccnc23)c2ccccc21	0.1	2.6	.	i	3.1*	2.4	111.3	-0.1	116.0	0.1
CCOc1ccccc1-c1nc(C(N)=O)c2[nH]c(=O)n(-c3ccccc3)c2n1	-0.5	-2.3	.	i	0.2	-3.2	105.8	0.5	96.3	0.2
COc1ccc(C(=O)CC(=O)C(=O)Nc2ccc(Cl)cc2)cc1	0.6	3.2	.	.	1.4*	0.5	82.0	0.5	171.7	0.7
O=C(NN1C(=O)/C(=C/c2ccc(O)c(O)c2)SC1=S)c1ccccc1	-1.2	-2.8	.	.	3.4*	-0.8	115.9	0.1	118.4	0.5
COC/C=C/C1=CC2=CC(=O)C(C)(OC(=O)c3cnc4ccccc4n3)C(=O)C2=CN1Cc1ccc(OC)cc1 (centres undefined)	1.0	-6.3	3.3	i	0.6*	5.8	120.7	0.7	114.3	0.1
SMILES	A1 inh	NPR2 activator	TAG inh	HSV replic up	Efflux pump mplx	NPR1 activator	Yeast cmpd fluor	Mdr1 pump inh	CaCdr2 efflux inh	CaCdr1 efflux inh
CC(=O)Nc1ccccc1OC(C)C(=O)NC(C)c1ccc(F)cc1 (centres undefined)	1.3	-0.7	.	i	5.8*	-3.6	116.8	0.0	131.3	-0.1
Cc1nn(C)c(C)c1/C=N/NC(=O)CCn1cc([N+](=O)[O-])cn1	-0.1	-1.1	.	i	13.8*	3.5	93.4	-0.2	95.6	-0.1
CCCCCCN1CCS(=O)(=O)N(Cc2ccc(OC)cc2)C(C(=O)OC)C1 (centres undefined)	.	4.3	.	.	.	0.7	.	.	.	.
Cc1ccc(C(=O)NCCN2C(=O)C3C4C=CC(C4)C3C2=O)cc1 (centres undefined)	.	-7.4	.	.	.	0.0	.	.	.	.
CCC(=O)Nc1c(-c2ccc(C)cc2)c(=O)c2ccccc2n1C	1.6	-4.0	.	.	0.0	2.9	.	.	.	.
Nc1nonc1-n1nnc(C(=O)N/N=C/c2ccccc2)c1CSc1ccccc1	0.3	-1.5	-8.2	i	0.5	-1.9	108.3	0.3	101.5	-0.1
CCOc1ccc(/C=N/NC(=O)c2nnn(-c3nonc3N)c2COc2ccc(F)cc2)cc1	0.3	-2.6	1.3	i	0.1	-4.3	102.6	-0.1	103.0	0.0
CN1C(=O)c2cc(NC(=O)Nc3ccc(F)c(F)c3)ccc2OC[C@H]2O[C@@H](CC(=O)O)CC[C@H]21	.	6.3	.	.	.	1.4	.	.	.	.
Cc1ccc(O)c(C(=O)CC(=O)c2ccccc2Cl)c1	-9.0	3.2	-6.7	i	0.6*	0.8	88.5	-0.2	89.3	-0.1
Cc1cc(C)c(OCC(=O)Nc2ccccc2N2CCCCC2)c(C)c1	0.3	3.8	-58.5	.	0.1	3.4	.	.	.	.
CCN(CC)C(=O)CSc1nnc(-c2ccc(C(C)(C)C)cc2)n1-c1ccc(Cl)cc1	.	12.2	.	.	.	-0.1	.	.	.	.

Screening data deposited in PubChem BioAssay by several laboratories.
